In PubChem BioAssay one finds inhibition data, which are given here for 24 compounds.

Active and inactive are the calls of the source. Rule as the data show it: active = inhibition above about 28%; inactive = the rest.

This assay can be described thus: StAR promoter reporter inhibitors, counter-screen for LRH-1 inverse agonist project, cell-based, luminescence, high throughput (AID 651611). As to conditions: StAR promoter luciferase reporter counterscreen, at 3.6 µM, active compounds read high.
Consider `Cc1ccc(NC(=O)CSc2nc3[nH]c(=O)cc(O)c3s2)c(Br)c1`, for which the inhibition was 5.79% (inactive).

For the compound `CCOc1ccc(CCNC(=O)COC(=O)CCc2cc(OC)c(OC)c(OC)c2)cc1OCC`, the inhibition is 2.32% (inactive).

Turning to `O=C1C=C(c2ccccc2)OC2(CCCC2)O1`, the inhibition is 19.8% (inactive).

As to `O=C(NC1CCCCC1)c1ccc([N+](=O)[O-])o1`, the inhibition was 24.6% (inactive).

With `COCC(C)n1c(-c2ccc3c(c2)NC(=O)CO3)csc1=Nc1ccc(OC(F)F)cc1` (centres undefined), the inhibition is 10.3% (inactive).

Take `CCOc1ccc2c(c1)sc(N)[n+]2Cc1cc(C)cc2cccnc12`: the inhibition is 30.7% (active).

As for `O=C(COc1ccc2ccc(=O)oc2c1)Nc1ccc(N2CCOCC2)cc1`, the inhibition is 13.3% (inactive).

Take `CC(=O)N[C@@H](Cc1c[nH]c2ccccc12)C(=O)OCC(=O)Nc1ccc2c(c1)OCO2`: the inhibition is -1.82% (inactive).

Turning to `COc1ccc(C2=Nn3c(nnc3-c3ccccc3F)SC2)cc1OC1CCOC1` (centres undefined), the inhibition is 56.2% (active).

As to `COc1cc(C(=O)OCC(=O)Nc2ccc(N3CCOCC3)cc2)ccc1OCC(C)C`, the inhibition is 14.1% (inactive).

In the case of `Cn1cc(Cl)c(C(=O)OCC(=O)Nc2ccc(S(N)(=O)=O)cc2)n1`, the inhibition is 10.9% (inactive).

`O=C(COc1cc2oc(=O)cc(-c3ccccc3)c2cc1Cl)NCCN1CCOCC1`: the inhibition was 10.4% (inactive).

Take `Cc1cc(-c2nn3c(-c4ccccc4)nnc3s2)c2ccccc2n1`: the inhibition is 7.3% (inactive).

As to `COc1ccc(CCNC(=O)COC(=O)C2CC2C)cc1` (centres undefined), the inhibition was 3.36% (inactive).

For the compound `O=C1C(=C(I)I)c2ccccc2-c2ccccc21`, the inhibition is 2.21% (inactive).

Consider `CCOC(=O)c1cc(C#N)c(N2CCCCC2)nc1-c1ccccc1`, for which the inhibition was 8.89% (inactive).

For the compound `CCCCCOc1ccc(NC(=O)CSc2cccc3cccnc23)cc1`, the inhibition is -12.7% (inactive).

In the case of `Cc1ccc(NC(=O)COC(=O)C(NS(=O)(=O)c2ccc(Cl)cc2)C(C)O)cc1C` (centres undefined), the inhibition is 2.25% (inactive).

For `Cc1ccc(N2C(=O)C(Cl)=C(N3CCN(C)CC3)C2=O)c(C)c1`, the inhibition is 13.1% (inactive).

Turning to `COc1ccc(NC(=O)CSc2nnc3ccc(-c4cccnc4)nn23)cc1OC`, the inhibition is 7.32% (inactive).

With `O=[N+]([O-])c1ccc(S(=O)Cc2ccccc2)c([N+](=O)[O-])c1` (centres undefined), the inhibition is 8.41% (inactive).

As to `O=C(Nc1ccc(C(=O)N2CCOCC2)cc1)c1cccc([N+](=O)[O-])c1`, the inhibition is 1.39% (inactive).

For `O=C(Nc1ccc2oc(-c3ccccc3F)nc2c1)c1ccc([N+](=O)[O-])o1`, the inhibition is -5.27% (inactive).

`CCN(Cc1ccccc1)c1ccc(/C=N/N2CCOCC2)cc1`: the inhibition is -41.2% (inactive).
